Experimental data as given in PubChem BioAssay (NCATS).
Records with an inconclusive call do not appear. Entries that show only a call come without a potency. Activity calls are given as the source filed them. Unless noted, calls come from the whole dose curve; as a rule, active = well fitted curve in the direction sought with a large enough effect; inconclusive = small, poorly fitted or top-dose-only effect, or another doubt; inactive = no such curve, though single readings can be large; an effect the other way counts as inactive or inconclusive.

What was measured:
[1] = target: Luciferin 4-monooxygenase (Photinus pyralis) (UniProt P08659); experiment: Biochemical firefly luciferase enzyme assay for NPC (AID 624030);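 note: purified P. pyralis luciferase at 10 nM with luciferin and ATP substrate; nearly all actives have a fitted effect of over 70% in size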
Summary of the method: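 Direct inhibition of firefly luciferase enzyme (10 nM final, 50 mM Tris Acetate) assessed by luminescence within 5 minutes. Percent activity scaled between DMSO and PTC124 positive control, with concentration-effect curves classified by fit quality and response.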

[2] = S16 Schwann cell viability assay (CellTiter-Glo assay) (AID 624031);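 note: native untransfected S16 rat Schwann cells; cellular ATP luminescence as a viability measure; nearly all actives have a fitted effect of over 70% in size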
Summary of the method: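 Following overnight culture in 10% FBS DMEM, parental S16 rat Schwann cells are dosed for 24 h at 37 °C. Viability is read as CellTiter-Glo luminescence and expressed as % activity relative to DMSO (0%) and no-cell wells.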

[3] = S16 Schwann cell PMP22 intronic element firefly luciferase assay (AID 624032); note: nearly all actives have a fitted effect of over 30% in size
Summary of the method: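 Luciferase reporter of PMP22 intronic-element expression in stably transfected S16 rat Schwann cells, read by ONE-Glo luminescence after 24 h compound exposure at 37 C. Activity scaled between DMSO (0%) and positive-control PTC124; concentration-effect curves quality-classified.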

[4] = S16 Schwann cell PMP22 intronic element beta-lactamase assay (AID 624044; calls by dose curve; note: nearly all actives have a fitted effect of over 15% in size)
Summary of the method: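 Rat S16 Schwann cells with beta-Lac driven by a PMP22 intronic element, compound-treated 24 h at 37 °C. LiveBLAzer FRET B/G read: 460 nm normalized to potassium clavulanate vs DMSO; 535 nm FRET as viability; concentration-effect curves classified.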

[5] = qHTS profiling of the MIPE4 collection as inhibitors of Plasmodium falciparum (3D7) proliferation (AID 743344; call rule not given here); conditions: P. falciparum 3D7 in erythrocytes, SYBR Green DNA fluorescence, 72 h; at 28.5 µM (top of the series) unless noted
Summary of the method: (§1)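 Erythrocytes infected with P. falciparum (0.3% parasitemia, 2.5% hematocrit) incubated with compounds 72 h at 37 C, 5% CO2. Lysis with saponin/Triton buffer containing SYBR Green I, overnight at room temperature in the dark; DNA fluorescence (485/535 nm) normalised to 0.29 uM artemisinin and DMSO.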

[6] = qHTS profiling of the MIPE4 collection as inhibitors of Plasmodium falciparum (DD2) proliferation (Rep 2) (AID 743346; call rule not given here); conditions: P. falciparum Dd2 in erythrocytes, SYBR Green DNA, 72 h; at 28.5 µM (top of the series) unless noted
Summary of the method: as §1

[7] = qHTS profiling of the MIPE4 collection as inhibitors of Plasmodium falciparum (HB3) proliferation (AID 743347; call rule not given here); conditions: P. falciparum HB3 in erythrocytes, SYBR Green DNA, 72 h; at 28.5 µM (top of the series) unless noted
Summary of the method: as §1

Luciferin 4-monooxygenase (Photinus pyralis), sequence (P08659 whole entry, looked up): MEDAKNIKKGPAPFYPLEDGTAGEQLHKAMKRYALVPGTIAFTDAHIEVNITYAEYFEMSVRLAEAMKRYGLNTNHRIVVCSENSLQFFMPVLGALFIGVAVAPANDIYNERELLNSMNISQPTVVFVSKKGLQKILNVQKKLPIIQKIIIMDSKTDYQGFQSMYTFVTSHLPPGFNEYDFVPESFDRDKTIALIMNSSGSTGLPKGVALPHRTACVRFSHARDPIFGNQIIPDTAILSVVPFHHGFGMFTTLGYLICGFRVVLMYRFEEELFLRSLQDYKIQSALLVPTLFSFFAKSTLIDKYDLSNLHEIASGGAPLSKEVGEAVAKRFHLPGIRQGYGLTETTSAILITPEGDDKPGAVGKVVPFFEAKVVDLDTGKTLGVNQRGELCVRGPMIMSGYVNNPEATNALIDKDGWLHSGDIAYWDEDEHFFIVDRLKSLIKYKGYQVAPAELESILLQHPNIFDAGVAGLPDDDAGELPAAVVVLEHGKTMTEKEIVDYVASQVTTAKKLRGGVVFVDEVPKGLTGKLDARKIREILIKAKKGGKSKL

| SMILES | Potency [1] | Potency [2] | Potency [3] | Potency [4] | parasite growth, % of DMSO control [5] [%] | parasite growth, % of control (lower = inhibition) [6] [%] | growth, % of control [7] [%] |
| --- | --- | --- | --- | --- | --- | --- | --- |
| CCN1C[C@]2(COC)[C@H](O)C[C@H](OC)[C@]34C1C([C@H](OC)[C@H]23)[C@]1(OC(C)=O)C2[C@@H](OC(=O)c3ccccc3)C(O)(C[C@H]24)[C@@H](OC)[C@@H]1O | inactive | inactive | inactive | inactive | – | – | – |
| O=C1CC[C@@]2(O)[C@H]3Cc4ccc(O)c5c4C2(CCN3CC2CC2)[C@H]1O5 | – | – | – | – | 101 | 59.1 | 94.1 |
